Mtb betalactam: beta-lactam sensitization of Mtb H37Rv, H37Rv | M. tuberculosis H37Rv growth with meropenem, percent inhibition | inhibition, % at 25 µM | 330,000 compounds, 0.27% hits; call rule not given here;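 further: growth measured after seven days incubation then overnight dye step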
FadD28 FP inh: inhibitors of FadD28 bisubstrate probe binding, primary screen, biochemical, fluorescence polarization, single point | Mycobacterium tuberculosis FadD28 fatty-acid-AMP ligase | inhibition, % at 12.5 µM | 360,000 compounds, 0.22% hits; in the data active means inhibition above about 8.5%, passing the limit was not always enough
PrP 5UTR inh: inhibition of PrP 5' UTR reporter expression; inhibition, % (no concentration beside the values); cell-based PrP 5' UTR mRNA reporter, plate reader; AID 488862, 2010; 340,000 compounds, 0.35% hits; in the data active means inhibition above about 52%
BH1578 lux ind: inducers of Vibrio cholerae quorum light production without autoinducers, primary screen, BH1578 luxS cqsA deficient, single point; AID 588436, 2011; V. cholerae BH1578 lux reporter, luminescence, 6 h; 350,000 compounds, 0.16% hits; activation, % at 18.7 µM; in the data active means activation mostly above about 9.7%, no sharp cut-off
UGM FP inh: M. tuberculosis UGM enzyme inhibitors, primary screen, biochemical, fluorescence polarization, single point; UDP-galactopyranose mutase (Mycobacterium tuberculosis (strain ATCC 25618 / H37Rv)), …; purified UGM, fluorescence polarization probe displacement; inhibition, % at 10 µM; 320,000 compounds, 0.06% hits; AID 504406, 2011; in the data active means inhibition above about 10%, passing the limit was not always enough
Rv3671c protease: Rv3671c serine protease inhibitors, primary screen, biochemical, fluorescence polarization, M. tuberculosis H37Rv; inhibition, % at 5.96 µM; P9WHR9; 320,000 compounds, 0.048% hits; in the data active means inhibition above about 38%;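 further: extracellular domain of Rv3671c used as enzyme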
Target sequence (P9WHR9 whole entry, looked up, the tested form may be a part): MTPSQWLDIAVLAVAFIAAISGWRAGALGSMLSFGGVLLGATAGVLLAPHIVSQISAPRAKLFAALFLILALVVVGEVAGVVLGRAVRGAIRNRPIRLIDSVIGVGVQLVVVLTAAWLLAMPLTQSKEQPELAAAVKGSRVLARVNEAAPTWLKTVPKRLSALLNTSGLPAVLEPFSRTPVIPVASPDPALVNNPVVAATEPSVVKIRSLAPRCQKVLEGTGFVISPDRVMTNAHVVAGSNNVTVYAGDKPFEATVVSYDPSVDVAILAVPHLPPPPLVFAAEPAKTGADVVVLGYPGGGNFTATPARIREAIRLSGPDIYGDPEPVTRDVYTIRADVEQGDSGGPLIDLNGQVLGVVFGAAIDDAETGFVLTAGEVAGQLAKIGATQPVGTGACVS
A number is an active result. Only some compounds are listed: those with a hit (about 0.76% of all), similar ones and a draw of the others.

`CCOc1ccc2[nH]c(=O)c(CN(Cc3nnnn3Cc3ccco3)C3CCCCC3)cc2c1` gave Mtb betalactam inactive, FadD28 FP inh inactive, PrP 5UTR inh inactive, BH1578 lux ind inactive, UGM FP inh inactive and Rv3671c protease inactive.
Screening O=[N+]([O-])c1ccc(-c2nc(Cl)c3c(n2)CCCC3)o1 returned FadD28 FP inh inactive and BH1578 lux ind 29.9.
Screening COc1ccc(Cl)cc1C(=O)Nn1c(C)nc2ccccc2c1=O returned Mtb betalactam inactive, FadD28 FP inh inactive, PrP 5UTR inh inactive, BH1578 lux ind inactive, UGM FP inh inactive and Rv3671c protease inactive.
For N#C/C(=C(/O)CSc1ccccn1)c1nc2ccccc2s1 the results were Mtb betalactam inactive, FadD28 FP inh inactive, PrP 5UTR inh inactive, BH1578 lux ind inactive, UGM FP inh inactive and Rv3671c protease inactive.
CCOC(=O)N1CCN(S(=O)(=O)c2ccc(C(=O)NNc3nc4c(C)cc(C)cc4s3)cc2)CC1 was read as Mtb betalactam inactive, FadD28 FP inh 15.0, BH1578 lux ind inactive, UGM FP inh inactive and Rv3671c protease inactive.
For COc1ccc(OC)c(NC(=O)CSc2nnc(CNC(=O)c3cc(OC)c(OC)c(OC)c3)o2)c1 the results were Mtb betalactam inactive, FadD28 FP inh inactive, PrP 5UTR inh inactive, BH1578 lux ind inactive, UGM FP inh inactive and Rv3671c protease inactive.
For COc1ccc(Cl)cc1C(=O)Nn1c(-c2cccs2)nc2ccccc2c1=O the results were Mtb betalactam inactive, FadD28 FP inh 12.1, PrP 5UTR inh inactive, BH1578 lux ind inactive, UGM FP inh inactive and Rv3671c protease inactive.
For COc1ccc(-c2nnc(SCC(=O)Nc3ccccc3)n2C)cc1 the results were Mtb betalactam inactive, FadD28 FP inh inactive, PrP 5UTR inh inactive, BH1578 lux ind 35.7, UGM FP inh inactive and Rv3671c protease inactive.
For Cc1ccnc2c1ccc1c(C)ccnc12 the results were Mtb betalactam inactive, FadD28 FP inh inactive, PrP 5UTR inh 54.5, BH1578 lux ind inactive, UGM FP inh inactive and Rv3671c protease inactive.
For O=C(CC(=O)N/N=C\c1c(Cl)cccc1Cl)NCc1ccccc1 the results were Mtb betalactam inactive, FadD28 FP inh inactive, PrP 5UTR inh inactive, BH1578 lux ind 5.6, UGM FP inh inactive and Rv3671c protease inactive.
`Cc1ccc(S(=O)(=O)N2CCC(C(N)=O)CC2)cc1[N+](=O)[O-]` gave Mtb betalactam inactive, FadD28 FP inh inactive, PrP 5UTR inh inactive, BH1578 lux ind inactive, UGM FP inh inactive and Rv3671c protease inactive.
Screening Cc1nc(N)sc1C(=O)N/N=C/c1c[nH]c2ccccc12 returned Mtb betalactam inactive, FadD28 FP inh 9.9, PrP 5UTR inh inactive, BH1578 lux ind inactive, UGM FP inh inactive and Rv3671c protease inactive.
`Clc1cccc(-c2ccc(/C=N/n3cnnc3)o2)c1Cl` gave Mtb betalactam inactive, FadD28 FP inh inactive, PrP 5UTR inh inactive, UGM FP inh inactive and Rv3671c protease inactive.
Screening Cc1c(Cl)cccc1-c1ccc(/C=N/n2cnnc2)o1 returned Mtb betalactam inactive, FadD28 FP inh inactive, PrP 5UTR inh inactive, BH1578 lux ind 27.3, UGM FP inh inactive and Rv3671c protease inactive.
CCCCN1CCc2c(c3ccccc3n2Cc2ccccc2)C1 was read as Mtb betalactam inactive, FadD28 FP inh inactive, PrP 5UTR inh inactive, BH1578 lux ind inactive, UGM FP inh inactive and Rv3671c protease inactive.
`COc1ccc(CN2CCC(C(=O)Nc3ccc(Oc4cccnc4)cc3)CC2)cc1` gave Mtb betalactam inactive, FadD28 FP inh 15.7, PrP 5UTR inh inactive, BH1578 lux ind inactive, UGM FP inh inactive and Rv3671c protease inactive.
Screening O=C1C=C(N2CC2)c2ccccc2C1=O returned FadD28 FP inh 8.9 and BH1578 lux ind inactive.
O=C(CN1C(=O)NC2(CCc3ccccc32)C1=O)c1ccc(Br)cc1 (stereo not drawn) was read as Mtb betalactam inactive, FadD28 FP inh inactive, PrP 5UTR inh inactive, BH1578 lux ind inactive, UGM FP inh inactive and Rv3671c protease inactive.
For O=C(NCCCO)C(=O)NCCc1ccc(Cl)cc1 the results were Mtb betalactam inactive, FadD28 FP inh inactive, PrP 5UTR inh inactive, BH1578 lux ind inactive, UGM FP inh inactive and Rv3671c protease inactive.
For COCCn1c(C)cc(/C=N/NC(=O)c2cc3ccccc3cc2O)c1C the results were Mtb betalactam inactive, FadD28 FP inh 10.9, PrP 5UTR inh inactive, BH1578 lux ind inactive, UGM FP inh inactive and Rv3671c protease inactive.
CC(C)NC(=O)c1ccc2c(c1)nnn2C was read as Mtb betalactam inactive, FadD28 FP inh inactive, PrP 5UTR inh inactive, BH1578 lux ind inactive, UGM FP inh inactive and Rv3671c protease inactive.
For Cc1ccc(NC(=O)C(C)N2CCN(C)CC2)cc1S(=O)(=O)N1CCOCC1 (stereo not drawn) the results were Mtb betalactam inactive, FadD28 FP inh inactive, PrP 5UTR inh inactive, BH1578 lux ind inactive, UGM FP inh inactive and Rv3671c protease inactive.
For O=C(CSc1nnc2n1CCCN2)c1ccc(Cl)cc1 the results were Mtb betalactam inactive, FadD28 FP inh inactive, PrP 5UTR inh inactive, BH1578 lux ind 31.8, UGM FP inh inactive and Rv3671c protease inactive.
Nc1ccc(-c2cc3ccccc3oc2=O)cc1 was read as Mtb betalactam inactive, FadD28 FP inh inactive, PrP 5UTR inh 85, BH1578 lux ind inactive, UGM FP inh inactive and Rv3671c protease inactive.
For CC(=O)Nc1ccc(S(=O)(=O)N(C)CC(=O)OCC(=O)N2CCCC2=O)cc1 the results were Mtb betalactam inactive, FadD28 FP inh inactive, PrP 5UTR inh inactive, BH1578 lux ind inactive, UGM FP inh inactive and Rv3671c protease inactive.
Screening O=C(Cn1nnc(-c2ccc3c(c2)OCO3)n1)Nc1ccccc1C(=O)O returned Mtb betalactam inactive, FadD28 FP inh 11, PrP 5UTR inh inactive, BH1578 lux ind inactive, UGM FP inh inactive and Rv3671c protease inactive.
CC(C)CN(CC(C)C)C(=O)CC(=O)NC(=O)c1ccc(Cl)cc1 was read as Mtb betalactam inactive, FadD28 FP inh inactive, PrP 5UTR inh inactive, UGM FP inh inactive and Rv3671c protease inactive.
`COc1ccc(NC(=O)Nc2cccc([N+](=O)[O-])c2)cc1Cl` gave Mtb betalactam inactive, FadD28 FP inh 16.4, PrP 5UTR inh inactive, BH1578 lux ind inactive, UGM FP inh inactive and Rv3671c protease inactive.
`O=C(CN1C(=O)NC2(CCCc3ccccc32)C1=O)c1ccc(Br)cc1` (stereo not drawn) gave Mtb betalactam inactive, FadD28 FP inh 17.2, PrP 5UTR inh inactive, BH1578 lux ind inactive, UGM FP inh inactive and Rv3671c protease inactive.

High-throughput results (PubChem)
